Laboratory results as given in the supplement of paper PMC10941209.

The molecules below were run on HFF (assay: cell viability relative to DMSO control; higher = less cytotoxic). Details: 1 µM; 72 h.
Description: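 Single-dose cytotoxicity screen of the MMV Pandemic Response Box at 1 uM on human foreskin fibroblasts (HFF), 72 h at 37 C. Viability measured by MTT (OD 550 nm) and normalised to the DMSO control (% survival).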

Point of comparison: O=C(Nc1ccc(Cl)c(C(F)(F)F)c1)C(CCCl)C(=O)Nc1ccc(Cl)c(C(F)(F)F)c1, cell viability 79%. Against it:
- C[C@@H]1O[C@@H]1P(=O)(O)O — lower, 65%
- Cc1ccn2c(C(=O)NCc3ccccc3)c(C)nc2c1 — lower, 66.8%
- O=[N+]([O-])/C(Br)=C/c1ccc(Br)o1 — lower, 63.2%
- OCCCCn1cnc2c(O)nc(NCc3ccc(Cl)c(Cl)c3)nc21 — lower, 62.2%
- CC(C)n1cnc2c(NCc3ccccc3)nc(NCc3ccccc3)nc21 — lower, 65.3%
- CCc1ccc(C2CC(C(F)(F)F)n3ncc(C(=O)NCc4ccc(OC)cc4)c3N2)cc1 (configuration not stated) — lower, 76.2%
- Cc1ccccc1NC(=O)Nc1cccc([N+](=O)[O-])c1 — lower, 71.1%
- Oc1cccc(C(Nc2nccs2)c2ccc3cccnc3c2O)c1 (configuration not stated) — lower, 72%
- O=C(c1ccc(F)cc1)N1CCN2C(=O)c3ccccc3C12c1ccccc1 (configuration not stated) — lower, 63.3%
- O=c1[nH]cnc2c1ncn2[C@H]1CC[C@@H](CO)O1 — lower, 72.2%
- CN1c2ccc(Cl)cc2N(c2ccccc2)C(=O)c2cn(Cc3ccc(CN4CCOCC4)cc3)nc21 — lower, 68.2%
- CCC[C@H](NC(=O)[C@@H]1[C@H]2CCC[C@H]2CN1C(=O)[C@@H](NC(=O)[C@@H](NC(=O)c1cnccn1)C1CCCCC1)C(C)(C)C)C(=O)C(=O)NC1CC1 — lower, 61.8%
- Nc1cccc(-c2nc(N)nc(NC3Cc4ccccc4C3)n2)c1 — lower, 68.2%
- NC(=O)c1cnc2ccc(S(=O)(=O)c3ccccc3)cc2c1Nc1ccc(O)cc1 — lower, 59.5%
- CCCC1(C2CC2)c2cc(Cl)ccc2NC(=O)N1C (configuration not stated) — lower, 62.3%
- Nc1nc(F)nc2c1ncn2[C@H]1O[C@@H](CO)[C@H](O)[C@@H]1O — lower, 65%
- CN(C)CCCOc1ccc(-c2ccc3ncc4c(c3c2)n(C2CCOCC2)c(=O)n4C)cn1 — lower, 60.6%
- N=c1n(CCN2CCCCC2)c2ccccc2n1CC(O)COc1ccc(Cl)cc1Cl (configuration not stated) — higher, 81.4%
- N#CCN1C(=O)COc2cc(F)c(N3C(=O)c4ccccc4C3=O)cc21 — lower, 63.5%
- O=C(/C=C/n1cnc(-c2cc(C(F)(F)F)cc(C(F)(F)F)c2)n1)NNc1cnccn1 — lower, 59.7%
- CCCCCCCc1[nH]c2ccccc2c(=O)c1O — lower, 62%
- O=S(=O)(Nc1cccc2cccnc12)c1ccccc1 — lower, 64.1%
- COc1ccc2sc3c(c2c1)NC(C)CNC3=O (configuration not stated) — higher, 82.1%
- CC(C)/N=c1\cc2n(-c3ccc(Cl)cc3)c3ccccc3nc-2cc1Nc1ccc(Cl)cc1 — lower, 72.6%
- CC#C[C@]1(O)CC[C@H]2[C@@H]3CCC4=CC(=O)CCC4=C3[C@@H](c3ccc(N(C)C)cc3)C[C@@]21C — lower, 52%
- Oc1c(C(Nc2nc3ccccc3s2)c2ccc(OC(F)F)cc2)ccc2cccnc12 (configuration not stated) — lower, 57.5%
- O=C(Nc1ncc(Cc2cccc3ccccc23)s1)C1CCCCC1 — lower, 58.6%
- CC1=C(/C=C/C(C)=C/C=C/C(C)=C/C(=O)Nc2ccc(O)cc2)C(C)(C)CCC1 — lower, 70.8%
- Cc1cc(C)n2nc(C(=O)NS(=O)(=O)c3c(C)cccc3OC(F)(F)F)nc2n1 — lower, 72.2%
- OC1O[C@H](CSc2ccc(F)cc2)[C@@H](O)[C@H]1O (some centres not stated) — lower, 67.7%
- Cc1cc(C2CCCCC2)n(O)c(=O)c1 — lower, 78.2%
- C[Si]1(C)CCN(Cc2cc(-c3ccc(Cl)cc3)n(-c3ccc(Cl)cc3)n2)CC1 — higher, 82.5%
- Nc1nc(N)c2c(Sc3ccccc3)cccc2n1 — lower, 68.7%
- O=C(NCCN1CCCCC1)c1cccc(C(F)(F)F)c1 — lower, 70.6%
- CCC(C)NCC(O)Cn1c2ccc(Cl)cc2c2cc(Cl)ccc21 (configuration not stated) — lower, 68.3%
- Nc1nc(O)c2ncn([C@@H]3O[C@H](CO)[C@@H](O)[C@H]3F)c2n1 — lower, 68.9%
